Screening data (PubChem BioAssay)
Only some compounds are listed: those with a hit (about 3.7% of all), similar ones and a draw of the others.
BoNT-F LC inh = inhibitors of Botulinum neurotoxin F light chain protease; Multiplex microsphere protease cleavage assay, flow cytometry; inhibition, % at 10 µM; hit rate 0.22% among 360,000; in the data active = inhibition above about 35%, passing the limit was not always enough; inconclusive = no clear call, values can overlap the other calls; also: plate controls were buffer without enzyme for full effect and enzyme alone for no effect
BoNT-A LC inh2 = BoNT A light chain protease inhibition; AID 588499; hit rate 0.17% among 360,000; multiplex microsphere protease substrate cleavage, flow cytometry; inhibition, % at 10 µM; also: plate controls were buffer without enzyme for full effect and enzyme alone for no effect
Vc quorum ag = inducers of Vibrio cholerae quorum light production without autoinducers | V. cholerae BH1578 lux reporter, luminescence, 6 h | activation, % at 18.7 µM | hit rate 0.16% among 350,000 | AID 588436; in the data active = activation mostly above about 9.7%, no sharp cut-off; inconclusive = no clear call, values can overlap the other calls; inactive = mostly below about 3.7%
Anthrax LF prot = anthrax lethal factor protease inhibition; hit rate 0.12% among 360,000; inhibition, % at 10 µM; multiplex microsphere protease cleavage assay, LF; P15917; AID 588501; also: plate controls were buffer without enzyme for full effect and enzyme alone for no effect
Target sequence (P15917 whole entry, looked up): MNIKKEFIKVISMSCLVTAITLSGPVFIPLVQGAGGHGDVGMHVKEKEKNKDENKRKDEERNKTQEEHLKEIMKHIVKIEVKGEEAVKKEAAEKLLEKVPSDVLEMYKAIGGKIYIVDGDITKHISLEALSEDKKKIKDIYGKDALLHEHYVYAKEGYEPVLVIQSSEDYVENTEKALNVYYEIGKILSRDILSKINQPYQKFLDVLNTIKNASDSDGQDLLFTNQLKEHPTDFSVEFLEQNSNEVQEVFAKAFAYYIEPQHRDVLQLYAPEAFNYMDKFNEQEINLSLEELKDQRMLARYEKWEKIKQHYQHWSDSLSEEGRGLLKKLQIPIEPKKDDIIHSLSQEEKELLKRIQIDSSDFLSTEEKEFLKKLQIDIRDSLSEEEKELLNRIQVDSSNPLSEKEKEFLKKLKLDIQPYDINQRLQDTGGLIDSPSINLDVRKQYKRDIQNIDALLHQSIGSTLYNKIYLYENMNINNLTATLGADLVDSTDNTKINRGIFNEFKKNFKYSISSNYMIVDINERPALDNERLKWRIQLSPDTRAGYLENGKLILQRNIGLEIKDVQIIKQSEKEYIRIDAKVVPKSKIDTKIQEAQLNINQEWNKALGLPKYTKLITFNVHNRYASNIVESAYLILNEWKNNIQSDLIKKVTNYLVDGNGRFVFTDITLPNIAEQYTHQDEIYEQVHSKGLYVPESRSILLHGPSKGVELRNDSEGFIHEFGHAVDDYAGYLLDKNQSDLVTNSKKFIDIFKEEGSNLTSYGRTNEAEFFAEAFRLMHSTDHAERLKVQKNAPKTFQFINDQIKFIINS
Bead autofluor = counter-screen for toxin protease inhibitors: compound fluorescence; hit rate 3.1% among 360,000; fluorescence intensity (concentration not given with the values); compound autofluorescence counterscreen, microsphere flow cytometry; stronger effect = higher value; in the data active = fluorescence intensity above about 16000; inconclusive = no clear call, values can overlap the other calls
BJeLR lethal = BJeLR cell viability loss; BJeLR (HRASV12) viability, CellTiter-Glo ATP luminescence, 48 h; inhibition, % (concentration not given with the values); hit rate 0.17% among 300,000; in the data active = inhibition above about 50%; inconclusive = no clear call, values can overlap the other calls
Active calls of the source: *; i = inactive; ? = inconclusive; · = no result given. Rule as the data show it, unless noted: active = inhibition above about 30%; inconclusive = no clear call, values can overlap the other calls; inactive = below that.

SMILES	BoNT-F LC inh	BoNT-A LC inh2	Vc quorum ag	Anthrax LF prot	Bead autofluor	BJeLR lethal
CCCc1ccc(OCc2ccc(C(=O)N3CCN(c4ccccn4)CC3)o2)c(OC)c1	-0.3	?	i	-2.8	23006*	1.2
CC[n+]1c(/C=C/N(C)c2ccccc2)sc2ccc(Cl)cc21	43.2*	59.0*	-0.4	59.0*	6962	6.0
CCCCC(=O)N1CCCC(C(=O)OCC)C1 (stereo not drawn)	-0.2	-0.6	2.0	-0.6	22655*	-4.0
N#Cc1c(N)nc(SCC(=O)C23CC4CC(CC(C4)C2)C3)c(C#N)c1-c1ccc(Cl)cc1	-0.7	-0.2	i	0.9	2861	2.2
Cc1nn(C2CCOC(C)(C)C2)c2c1C(c1ccc(OC(C)C)cc1)SCC(=O)N2 (stereo not drawn)	-1.5	0.0	i	0.0	21930*	1.5
CC(=O)NC(c1ccc(F)c(F)c1)c1nc(-c2ccccc2C)cs1 (stereo not drawn)	-0.7	0.0	-0.5	-2.5	2880	·
Fc1ccc(-c2nnc(Cc3nnc(-c4ccc(F)cc4)o3)o2)cc1	2.9	1.9	-0.2	0.5	22771*	·
COc1cc(OCc2ccccc2)c(C(=O)/C=C/c2ccc3c(c2)OCO3)c(OC)c1OC	·	·	-0.9	·	·	3.6
CCCN(CCC)S(=O)(=O)c1ccc(C(=O)OCCN2C(=O)c3cccc4c(N5CCOCC5)ccc(c34)C2=O)cc1	32.0	37.4*	-2.7	37.3*	10692	-0.3
CCC(C)NCC(=O)Nc1sc2c(c1C(N)=O)CCC2 (stereo not drawn)	13.1	1.8	-0.2	0.9	3734	6.2
Cc1cc(C)nc(NN2C(=O)/C(=C/c3ccc(O)cc3)SC2=S)n1	-0.4	3.4	i	6.3	7834	-2.7
O=C(Nc1ccc(F)cc1F)Nc1ccc(F)cc1F	-16.3	-2.9	i	-3.8	2642	6.0
COc1c(C)cc(C(O)c2ncc(-c3ccccc3)[nH]2)cc1C (stereo not drawn)	-8.1	-0.4	-1.1	-11.6	3016	·
COc1ccc(N2C(=O)C3C4C=CC(CC4)C3C2=O)c([N+](=O)[O-])c1 (stereo not drawn)	-12.8	0.1	i	0.2	11680	5.3
COc1ccc2c(c1OC)C(=O)OC2CC(=O)c1ccc2c(c1)OCO2 (stereo not drawn)	2.0	?	-2.5	2.1	16170*	5.4
COCCCn1c(SCC(=O)N2CCCC(C)C2)nnc1-c1ccco1 (stereo not drawn)	0.7	-3.4	-0.2	1.9	21046*	-5.3
O=C(c1cc2c(s1)CCCC2)N1CCC2(CC1)OCCO2	-0.4	?	i	-0.1	23757*	7.3
CCN(CC)S(=O)(=O)c1ccc(S(=O)(=O)Nc2ccc3c(c2)oc2ccccc23)cc1	-4.8	?	-1.4	0.4	20070*	-10.0
COc1ccc(-c2noc(N3CCC(C(=O)Nc4cc(OC)ccc4OC)CC3)n2)cc1	-6.1	-0.4	-1.2	-2.2	6123	-5.7
COc1ccc(CC2CCOC2=O)cc1 (stereo not drawn)	9.5	4.9	6.6	-8.7	20533*	-0.9
Cc1ccccc1OCCN=Cc1c(O)n(C)c(=O)n(C)c1=O	2.8	1.7	-0.9	1.1	22922*	3.6
Cc1ccc(N=Cc2c(O)n(C)c(=O)n(C)c2=O)cc1	?	0.9	i	-1.4	3261	-1.6
O=C(Nc1ccc(N2CCOCC2)c(Cl)c1)c1c(F)c(F)c(F)c(F)c1F	-30.7	1.0	-0.2	-5.1	4464	-1.2
N#Cc1c(-c2ccc(Cl)cc2)c(-c2ccc(Cl)cc2)nn(CCOC(=O)CCC(=O)O)c1=O	-20.9	-0.6	i	-10.5	4110	·
CCOC(=O)c1nn(-c2ccc(F)cc2)c2nc(CC(C)C)c(C#N)c(=O)n12	11.7	7.6	i	-19.7	18268*	-3.1
SMILES	BoNT-F LC inh	BoNT-A LC inh2	Vc quorum ag	Anthrax LF prot	Bead autofluor	BJeLR lethal
COC(=O)[C@]12CCCCC=C1N(Cc1ccc(Cl)cc1Cl)C(=O)[C@H](CC(=O)N1CCCC1)C2	3.0	-0.2	·	-3.1	4884	·
CNC(=O)NC(=O)C(OC(=O)CCNS(=O)(=O)c1ccccc1)c1ccccc1 (stereo not drawn)	-70.3	-41.6	i	-10.3	18283*	-1.3
COc1ccc(-n2c(O)c(C(C)=NCCCn3ccnc3)c(=O)[nH]c2=O)cc1	-5.9	-2.4	i	0.9	17270*	0.7
O=C(NCC1CC1)c1ccc2sc([C@@H]3O[C@H](CO)[C@H](O)[C@H](O)[C@H]3O)nc2c1	-2.4	-0.3	i	-0.9	3891	·
Cc1ccc(C(=O)O/N=C(\N)c2cccc([N+](=O)[O-])c2)cc1	-1.7	-0.9	i	-1.4	19951*	0.5
O=C1c2ccccc2C(=O)N1CCCn1ccnc1	?	0.7	i	13.3	3039	0.5
C[C@H](O)[C@@H]1C(=O)N2CCc3ccc(N4CCN(C)CC4)cc3[C@@H]2C[C@@H]1N(C)C(=O)c1cccnc1	-0.9	-0.2	i	-2.5	2937	·
CCCCC(=O)NC(=S)Nc1ccccc1C(=O)Nc1ccccc1	14.6	?	-0.5	-8.8	17346*	-9.3
CCCNC(=O)C1(C)CCN(Cc2noc(-c3ccccc3OC)n2)C1 (stereo not drawn)	0.1	-0.1	i	10.2	3740	·
COc1ccc(CCNC(=O)c2cc(S(=O)(=O)N3CCc4ccccc43)ccc2F)cc1OC	-3.2	-0.7	i	5.3	3532	·
COc1cccc(NC(=O)N(C2CCCCC2)C(C)c2cccs2)c1 (stereo not drawn)	9.2	7.2	-0.2	-6.4	19720*	·
O=C(O)c1cc(NN=C2CCN(Cc3ccccc3)CC2)ccc1Cl	41.8*	6.6	0.6	-5.3	6123	-3.0
O=C(NNC(=O)c1cccs1)c1ccco1	4.6	-1.2	5.6	0.1	3409	10.7
O=C(OCCN1C(=O)c2ccccc2C1=O)C1CCN(S(=O)(=O)c2cccs2)CC1	-2.2	?	i	-5.2	22995*	-6.9
Cn1nnnc1SCCNCc1ccc(Cl)cc1	-9.2	?	-2.2	-2.4	17333*	0.9
CN(C)Cc1c(O)c(Cl)cc2c3c(c(=O)oc12)CCCC3	-4.3	-0.1	·	-2.2	2371	-9.3
O=C(NC1CCCCC1)C(c1ccnc2ccccc12)N1CCc2ccccc2C1 (stereo not drawn)	11.9	1.6	·	3.4	4218	·
COCCn1c(=NC(=O)c2cc(-c3cccs3)nc3ccccc23)sc2cc(S(N)(=O)=O)ccc21	2.1	34.3*	-0.1	12.4	2383	-8.2
CCN(C(=O)c1cc2ccccc2oc1=O)c1ccccc1	-3.6	0.6	5.6	7.6	?	10.6
COc1cccc(NC(=O)CSc2nnc(-c3cc(C)[nH]n3)n2N)c1	8.3	1.5	i	1.4	5307	-1.3
COc1ccc(OC)c(N2C(=O)NC(=O)C3(Cc4cc(C)ccc4N(C)C3)C2=O)c1 (stereo not drawn)	1.6	0.3	i	-1.5	16331*	0.5
CC1Oc2ccccc2N(CC(=O)Nc2ccc3c(c2)OCCO3)C1=O (stereo not drawn)	-4.4	-1.1	-1.0	-2.9	11423	-17.1
C[C@@H]1CN([C@@H](C)CO)C(=O)c2cc(NS(=O)(=O)c3ccc(F)cc3)ccc2O[C@@H](C)CCCCO[C@H]1CN(C)C(=O)NC1CCCCC1	4.3	0.2	-0.5	-6.1	2968	·
C/C=C/Cn1c(SC)nc2c1c(=O)[nH]c(=O)n2C	27.9	2.3	4.2	0.0	4529	-1.1
COc1ccc(N2CSC(=S)N(c3ccc(OC)cc3)C2)cc1	-12.0	0.1	i	0.2	3848	·
COc1ccccc1C(=O)Nc1nc2ccccc2[nH]1	-5.5	-1.4	0.4	-3.3	6338	108.9*
